# Results: the supplement of paper PMC6555819
# Experiments:
# Assay in all cases: PBM binding z-score (relative to random genomic background probes); higher = stronger binding; sequences stand for … in GC…GCGATTGACAGCGTAGAATGAAGG
# [1] = test system: FXR:RXRa (NR concentration 270 nM, RXRa partner concentration 90 nM)
# Procedure, shortened: (§1)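 Binding z-scores were set against random background probes. The data came from custom Agilent 4×180K protein-binding microarrays carrying double-stranded probes with 34-nt variable regions, incubated 1 h with ligand-free nuclear receptor dimers. Partner-specific antibodies detected binding, and scanned fluorescence was regression-normalized.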
# [2] = test system: LXRa:RXRa (NR concentration 270 nM, RXRa partner concentration 90 nM)
# Procedure, shortened: as §1
# [3] = test system: LXRa homodimer (NR concentration 270 nM)
# Procedure, shortened: as §1
# [4] = test system: LXRb:RXRa (NR concentration 270 nM, RXRa partner concentration 90 nM)
# Procedure, shortened: as §1
# [5] = test system: LXRb homodimer (NR concentration 270 nM)
# Procedure, shortened: as §1
# [6] = test system: PPARa:RXRa (NR concentration 270 nM, RXRa partner concentration 90 nM)
# Procedure, shortened: as §1
# [7] = test system: PPARg:RXRa (NR concentration 180 nM, RXRa partner concentration 90 nM)
# Procedure, shortened: as §1
# [8] = test system: PPARg:RXRa 270nM:90nM, anti-RXR (NR concentration 270 nM, RXRa partner concentration 90 nM)
# Procedure, shortened: as §1
# [9] = test system: PPARg:RXRa 30nM:10nM, anti-RXR (NR concentration 30 nM, RXRa partner concentration 10 nM)
# Procedure, shortened: as §1
# [10] = test system: PPARg:RXRa 90nM:30nM, anti-RXR (NR concentration 90 nM, RXRa partner concentration 30 nM)
# Procedure, shortened: as §1
# [11] = test system: PPARg:RXRa DBDmut IVT, anti-RXR (DBD mutation: RXRa K156A/R161A, NR concentration 270 nM, RXRa partner concentration 90 nM)
# Procedure, shortened: as §1
# [12] = test system: PPARg:RXRa IVT, anti-PPARg (NR concentration 270 nM, RXRa partner concentration 90 nM)
# Procedure, shortened: as §1
# [13] = test system: PPARg DBDmut:RXRa IVT, anti-PPARg (DBD mutation: PPARg1 K132A/R137A, NR concentration 270 nM, RXRa partner concentration 90 nM)
# Procedure, shortened: as §1
# [14] = test system: PPARg DBDmut IVT, anti-PPARg (DBD mutation: PPARg1 K132A/R137A, NR concentration 270 nM)
# Procedure, shortened: as §1
# [15] = test system: PPARg homodimer (NR concentration 180 nM)
# Procedure, shortened: as §1
# [16] = test system: PXR:RXRa (NR concentration 270 nM, RXRa partner concentration 90 nM)
# Procedure, shortened: as §1
# [17] = test system: PXR homodimer (NR concentration 270 nM)
# Procedure, shortened: as §1
# [18] = test system: RARa:RXR (NR concentration 270 nM, RXRa partner concentration 90 nM)
# Procedure, shortened: as §1
# [19] = test system: RARa homodimer (NR concentration 270 nM)
# Procedure, shortened: as §1
# [20] = test system: RARb:RXRa (NR concentration 270 nM, RXRa partner concentration 90 nM)
# Procedure, shortened: as §1
Sequence,PBM binding z-score [1],PBM binding z-score [2],PBM binding z-score [3],PBM binding z-score [4],PBM binding z-score [5],PBM binding z-score [6],PBM binding z-score [7],PBM binding z-score [8],PBM binding z-score [9],PBM binding z-score [10],PBM binding z-score [11],PBM binding z-score [12],PBM binding z-score [13],PBM binding z-score [14],PBM binding z-score [15],PBM binding z-score [16],PBM binding z-score [17],PBM binding z-score [18],PBM binding z-score [19],PBM binding z-score [20]
CCAAGTTGGTCAGGAGGTCACACACCGGATATGA,3.68,3.62,1.69,3.38,0.316,4.43,3.8,4.03,1.85,2.97,2.06,3.44,0.859,0.385,2.39,4.24,0.876,4.41,0.729,3.8
CCAGACAGTTGAGAAGGTAACTCAGCCTCGATTA,0.18,0.172,0.398,0.125,0.336,0.142,0.175,-0.218,0.0704,0.0662,0.0699,-0.312,0.611,-0.051,1.22,0.00076,0.294,0.392,1.27,0.189
AGAATGAGGTTTCCAAAGATCAGGGAAACGCTTG,-0.506,-0.535,-0.424,-0.463,-0.489,-0.139,0.377,-0.265,-0.17,-0.215,0.298,-0.0805,0.256,0.153,-0.417,-0.387,-0.601,-0.144,-0.745,-0.151
ATCGAAAGCTCGTGAGGTGAGTATACAGAAAGGC,-0.207,-0.537,-0.718,-0.546,-0.682,-0.128,0.416,0.00274,0.112,-0.368,-0.799,0.0817,0.275,0.0739,-0.405,-0.403,-0.674,-0.104,-0.351,0.0466
TTACCAAGGTGAGCTGAGTTCGTTGATCCAACTC,0.596,0.237,-0.394,-0.0256,-1.28,0.596,-0.321,0.146,-0.237,0.19,1.27,1.51,-0.265,-0.637,-0.679,5.28,2.22,0.594,-0.779,1.04
CAAACTAGGACAAAGGTCAAAGTCGAGCCAACCA,6.31,6.08,4.5,5.58,2.61,7,12.1,10.6,10.9,11.9,6.48,7.54,2.91,1.8,4.89,5.62,2.1,6.43,3.25,4.8
AATACAGGGTCATCGTAGGCCAGGGTACGCACAG,7.02,6.11,2.59,4.52,1.33,5.71,6.91,6.06,2.54,4.9,2.56,4.25,1.78,1.18,4.25,4.84,0.528,5.17,1.22,4.32
TTACCAAGGTGAGCTGAGGTCCTTGATCCAACTC,0.6,-0.364,-0.744,-0.383,-1.22,0.604,-0.286,0.115,-0.357,-0.0305,0.555,1.8,-0.248,-1.12,-0.702,1.26,-0.737,0.613,-1.39,1.04
GCTTACGGGTAAAAGGTTATAGCATGAATAGAAT,1.77,2.73,0.384,2.57,0.0166,4.81,7.24,7.67,6.08,8.3,1.1,3.12,0.792,0.799,1.62,2.36,0.623,3.75,0.86,1.98
ATCTCTAGGTCACAAGTTCAGTGAAAGAGAGGAC,3.91,4.68,3.14,3.08,2.24,4.35,6.67,5.95,3.16,5.39,6.82,6.99,2.94,2.5,2.82,3.7,2.65,3.86,1.69,4.5
TTACCAAGGTGAAGGTCGTTGAGCCCTCTGTAGA,1.3,1.24,-0.339,0.883,-1.13,2.65,2.83,4.43,2.31,3.92,1.99,3.36,-0.0104,-0.329,0.702,1.16,-0.0928,1.57,-0.872,2.07
ACTAGTAGTTGACTTAGGGCAACCGATACGACGC,-0.211,-0.0231,-0.428,-0.351,-0.259,-0.00302,0.852,-0.176,-0.0859,-0.0744,-0.00679,0.335,0.301,0.391,-0.372,-0.0724,-0.195,0.555,0.281,0.593
CGTCCAAGGTCAATGCTAGGTCAGTGAAAGCATT,6.67,5.72,2.67,3.98,0.958,5.11,4.02,4.74,1.16,3.17,3.41,3.83,0.477,0.749,6.35,5.01,1.68,6.41,1.72,5.23
GCGACGGGGGCAAAGCAGGTTACCATAAGGTTGG,3.46,4.5,0.414,4.42,5.27,4,1.96,3.58,1.84,3.04,2.39,4.59,4.08,8.05,1.37,3.8,1.1,2.78,0.26,2.88
ACAGACAGGTGATGAAGTTAACTCAGGCTATCAT,-0.177,-0.305,-0.307,-0.225,-0.182,-0.03,0.514,-0.0899,-0.051,-0.038,-0.14,0.266,0.864,0.239,0.153,0.166,0.125,0.133,0.502,-0.00565
TCTATTAGTTGATGGGCAACCGACGAGTCCGTTT,0.353,0.502,-0.0154,0.186,0.322,-0.00429,0.0134,1.55,3.41,2.29,2.03,0.211,0.778,1.05,0.547,0.231,0.849,-0.171,0.633,0.125
CGTACTAGGTCAGAACAGGACAGTGAAGGATGAT,1.43,1.05,0.203,0.274,-0.0494,2.29,4.39,3.35,1.31,2.31,6.87,6.46,1.58,0.904,1.06,1.05,0.324,1.26,0.637,3.05
CAAACTACGTCAAAGGTCAAAGTCGAGCCAACCA,5.96,6.21,4.83,5.68,2.75,6.18,8.64,7.97,6.79,8.59,0.954,3.98,7.78,3.09,4.03,5.6,1.77,6.64,2.88,4.73
TCTAGTTGGTCACGGAAGTCACACACGACGGGTA,0.525,0.526,0.27,0.598,0.323,1.21,1.27,1.85,3.33,2.65,2.3,2.31,1.45,0.841,1.08,0.653,0.0861,1.01,1.21,1.65
CCTAGTTGGTCAGGAGGGCACACACCGGATATGA,0.184,0.335,0.0656,0.24,-0.0952,0.641,0.988,0.912,0.0866,0.594,0.374,1.62,-0.178,-0.301,1.22,0.369,0.17,0.233,0.714,1.71
TCTAGTTGGTCACGCAGGTCACACACGACGGGTA,1.94,1.98,1.08,2.09,0.279,2.87,2.09,2.99,3.37,2.92,2.32,3.48,0.238,1.23,1.91,2.72,0.544,3.15,1.14,3.05
CCGACTGGGGCAGAAAGGTTACCTTACCATCCGG,-0.0725,0.286,-0.251,0.547,-1.39,1.73,1.36,2.55,0.398,1.91,1.43,1.85,-1.35,-1.29,0.0892,0.658,-0.611,1.48,-0.873,1.5
ATCGAAAGGTCGACGAGGTGCGTATACACCGTTT,4.16,2.96,-0.0247,2.54,0.0651,4.07,2.24,2.73,0.695,1.53,0.356,1.41,0.639,-0.109,1.06,3.37,-0.325,2.45,-0.212,3.79
CCGACTGGGGCATAAGGTCACCATAAGCCAGCCC,3.25,3.18,0.732,2.78,-0.819,4.02,4.56,4.89,2.53,4.9,2.94,4.43,0.997,0.485,6.12,3.81,0.594,5.16,2.35,3.84
CGGACTGGGGCAAGGTTACCATAACGCACAGCCA,0.491,1.02,-0.284,1.05,-0.449,2.67,4.88,4.78,2.59,4.2,4.9,5.59,0.588,0.000804,0.759,0.516,-0.28,1.03,-0.565,1.67
CAAACTAGGTCATAGAGGTCAAAGTCCGTGCGTA,7.25,6.71,8.36,6.15,2.33,6.49,9.13,7.74,6.17,7.92,8.2,8.54,1.02,1.45,5.21,6.75,12.4,6.77,2.28,5.12
GCTCGGAGGACAACGTCAGAGCTTTGTCCGTAGA,-0.816,-1.18,-1,-1.15,-1.11,-0.78,-0.651,-1.1,-1.29,-1.22,-0.91,-0.67,-2,-1.23,-2.11,-0.976,-1.16,-1.29,-1.57,0.852
TCGAGTTGGTCACGGAGGTCACACACGACGGGTA,3.27,3.24,1.8,3.05,-0.188,3.87,3.18,3.36,1.82,2.63,0.979,2.98,0.179,0.0233,2.35,4.79,1.32,4.55,0.63,3.84
TCTGCTAGGTCAGTTGGTAAGCTAACGAGCTGCC,0.91,0.626,-1.01,0.157,0.503,0.96,0.118,1.28,1.04,1.18,2.46,2.46,-0.0986,0.0442,-0.393,-0.186,-1.11,0.233,-1.42,3.29
